Source: PubChem BioAssay
Sampled rows, rich in hits. Any-hit rate of the full collection: about 3.5%.
TEAD-YAP inh – TEAD-YAP interaction inhibition, primary screen, TEAD-YAP interaction inhibitor project, luminescence, HEK-TIYL cells; TEAD-Gal4/YAP UAS-luciferase luminescence; inhibition, % at 9.12 µM; 1.4% of 640,000 active; AID 1259422, 2018; in the data active = inhibition above about 32%;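 also: 0% = median of test compound wells and 100% = reference inhibitor wells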
FBW7 act – FBW7 E3 ligase activators, primary screen, biochemical, AlphaScreen, human | 0.13% of 650,000 active | AlphaScreen FBW7–phospho-cyclin E peptide binding, activator screen | normalized activity (activation), % at 26.1 µM; in the data active = normalized activity above about 1.9%;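 also: purified mutant Fbw7 with reduced substrate affinity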
MITF inh – MITF inhibitors, primary screen, biochemical, AlphaScreen, human; Microphthalmia-associated transcription factor (Homo sapiens), O75030; AID 1259374, 2018; inhibition, % at 2.6 µM; 0.91% of 650,000 active; AlphaScreen MITF homodimerization, bead proximity signal; in the data active = inhibition above about 50%;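 also: 0% = vehicle wells with protein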
GPR151 ag – activators of human GPR151, primary screen, cell-based, PathHunter beta-arrestin, luminescence; G-protein coupled receptor 151 (Homo sapiens), Q8TDV0; PathHunter beta-arrestin GPR151 cells; 1% of 650,000 active; activation, % at 11.2 µM; in the data active = activation above about 4.9%;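 also: 0% = median of compound wells and 100% = cells with positive control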
* = called active by the depositor.

SMILES	TEAD-YAP inh	FBW7 act	MITF inh	GPR151 ag
CC(C)(C)NC(=O)COC(=O)/C=C/c1cccc(Cl)c1	12	0	12	-1
CCOc1ccccc1NC(=O)CSc1nnc(-c2ccc(OC)cc2)n1-n1cccc1	41*	0	-7	0
COc1ccc(S(=O)(=O)Oc2cc(C)cc(C)c2CN2CCOCC2)cc1	37*	0	-11	0
C/C(=N\NC(=O)c1cc(C)nc2ccccc12)c1ccco1	45*	0	10	0
CC(=O)Nc1cccc(-c2cnc3c(NCC4CC4)nccn23)c1	80*	-1	7	-1
CCN1/C(=C/c2ccc3cc(C)ccc3[n+]2C)C=Cc2cc(C)ccc21	83*	-1	47	-1
COc1cc2nc(Cl)nc(NCc3cccc(C(F)(F)F)c3)c2cc1OC	5	0	-8	-1
CCOC(=O)C(CC)/C(C)=N\NC(=O)c1ccccc1O (stereo not drawn)	59*	-1	0	1
CCN1CCC(Oc2ccc(-c3ccsc3)cc2)CC1	-18	0	-15	-2
Oc1ccc(Nc2nccn3c(-c4ccc(F)cc4)cnc23)cc1	53*	0	-16	-1
O=C1CCCN1CCCNc1nc(N2CCCC2CO)nc2c1ncn2-c1ccccc1 (stereo not drawn)	47*	0	5	0
COc1ccc(C2(C(=O)NC(C)c3nc(-c4cccnc4)n[nH]3)CC2)cc1 (stereo not drawn)	51*	0	9	0
CCOC(=O)CSc1nnnn1-c1ccccc1F	-1	1	6	-2
CSc1cccc(NC(=O)C2C3C=CC4(O3)C2C(=O)N(CCN2CCCCC2)C4C(=O)NC2CCCC(C)C2C)c1 (stereo not drawn)	6	0	3	-1
CCOC(=O)c1c(N)n(-c2ccc(N(C)C)cc2)c2nc3ccccc3nc12	1	0	-5	2
CCN(C(=O)CCc1nc(-c2ccccc2F)no1)c1ccc(OC)cc1	4	0	22	2
O=C(c1ccc2c(=O)n(CCc3ccccc3)c(SCc3cccc([N+](=O)[O-])c3)nc2c1)N1CCCC1	10	0	18	2
COc1ccccc1-c1cnc2ccc(NCc3cccs3)nn12	-11	1.9*	-6	0
COc1cc(-c2[nH]nc3c2C(c2ccccc2Br)C(C#N)=C(N)O3)cc(OC)c1OC (stereo not drawn)	36*	0	-3	0
CC(NC(=O)Nc1ccc(Cl)c(Cl)c1)C1CCCO1 (stereo not drawn)	-49	1.9*	17	-2
CCOC(=O)c1ccc(NC(c2ccc(O)cc2O)P(=O)(OCC)OCC)cc1 (stereo not drawn)	-7	1	52*	-1
COc1ccc(N2CCN(C/C=C/c3ccccc3[N+](=O)[O-])CC2)cc1	3	0	15	0
COc1ccccc1N1CCN(C(=O)CSc2nc3ccccc3c(=O)n2NC(=O)Cc2ccccc2)CC1	14	0	23	2
CCN1/C(=C/c2ccc3cc(C)ccc3[n+]2CCO)Sc2ccccc21	58*	0	26	0
CCc1nnc(NC(=O)c2cccc(S(=O)(=O)N3CCCCCC3)c2)s1	-12	1	16	1
SMILES	TEAD-YAP inh	FBW7 act	MITF inh	GPR151 ag
COc1ccc(OC)c(CN2C(=O)NC(=O)/C(=C\c3ccco3)C2=O)c1	-1	-1	57*	3
COC(=O)c1cnc(Nc2ccc(OC)c(Cl)c2)c2ccccc12	-13	2.4*	9	0
Fc1ccccc1C1CCN(Cc2cccnc2)CC1	-4	0	35	0
CCC(=O)N1CCc2cc(-c3nc(N)sc3C)ccc21	10	0	14	-2
COC(=O)C1=CN(Cc2ccc(OC)c(OC)c2)C=C(C(=O)OC)C1c1ccc(OCc2ccccc2)c(OC)c1	-19	0	-14	1
O=C(/C=C\Nc1cccc(F)c1)c1ccc2c(c1)OCO2	55*	0	0	-4
COC(=O)CCCNc1nc(CN(C)Cc2nc3ccccc3s2)nc2ccccc12	-7	-1	-3	-1
COC(=O)CSC1=C(C#N)C(c2ccc(C)s2)CC(=O)N1 (stereo not drawn)	7	0	10	-1
COc1cc(NC(=O)c2sc3ncnc(N(C)c4ccccc4)c3c2C)cc(OC)c1OC	50*	0	8	0
Cc1ccccc1NC(=O)C1C2C=CC(C2)C1C(=O)Nc1ccccc1C (stereo not drawn)	-5	0	1	0
O=C(N/N=C/c1ccc(O)c(O)c1O)c1ccc2ccccc2n1	17	-1	42	-1
COc1ccc(-c2nc3c(c(SCC(N)=O)n2)Cc2c(CO)cnc(C)c2O3)cc1	-3	0	-1	0
C/C(=N\NC(=S)NC(C)C)c1cc2ccccc2o1	-29	0	-9	0
COc1ccc(C(=O)N=c2sc3cc(F)ccc3n2C)c(OC)c1	55*	0	-1	-1
CCN(CC)S(=O)(=O)c1cccc(C(=O)Nc2cccc(NC(=O)c3cccc(S(=O)(=O)N(CC)CC)c3)n2)c1	12	0	2	0
COc1ccc(CNc2ccnc3c(-c4cncnc4)cnn23)cc1	44*	-1	15	2
Cc1cccc2c(N3CCCC3)nc(CNS(=O)(=O)c3ccccc3)nc12	-5	0	-16	-1
CCOc1cc(/C=C2\SC(=Nc3ccc(C(=O)O)cc3)N(C)C2=O)ccc1O	46*	0	3	2
Cc1ccc(OC(C)C(=O)Nc2c(C)n(C)n(-c3ccccc3)c2=O)cc1C (stereo not drawn)	18	0	-9	3
O=C(CCN1C(=O)c2ccccc2C1=O)C[N+](=O)[O-]	7	0	-1	0
CC(C)n1cnc2c(NC3CCN(Cc4ccccc4)CC3)nc(-c3cccc(N)c3)nc21	90*	0	11	2
O=c1oc(Nc2ccccc2)nc2sc3c(c12)CCCC3	1	0	7	2
CCn1c(Sc2ccc([N+](=O)[O-])cc2C=O)nnc1-c1ccco1	51*	0	-5	0
Cc1ccc(-c2nnc(Cn3c(C)nc4ccccc43)o2)cc1	58*	0	-16	-1
CO[C@H]1O[C@@H]2O[C@@]3(C)CC[C@H]4[C@H](C)CC[C@@H]([C@H]1C)[C@@]24OO3	2	0	9	1
SMILES	TEAD-YAP inh	FBW7 act	MITF inh	GPR151 ag
CCOc1ccc(S(=O)(=O)Nc2ccc(-c3cn4ccccc4n3)cc2)cc1	0	0	-1	5
Cc1ccccc1-n1c(SCC(=O)Nc2nccs2)nnc1-c1ccccn1	37*	0	2	0
c1ccc2c(c1)CCN(c1nccc(Nc3ccc(N4CCOCC4)cc3)n1)C2	41*	0	7	1
COc1cc(/C=N/NC(=O)CCC(=O)N/N=C/c2ccc(O)c(OC)c2)ccc1O	9	0	-2	2
CCc1ccc2c(c1)c1nnc(SCC(=O)Nc3ccc(NC(C)=O)cc3)nc1n2C	-9	0	2	0
CCN(CC)CC(O)CN1CCN(c2ccc(OC)cc2)CC1 (stereo not drawn)	2	0	55*	-1
Cn1c(=O)[nH]c(=O)c2c1nc(NCCCN1CCOCC1)n2CCCOc1ccccc1	3	0	7	1
COc1ccc(CCn2c(C)cc(C(=O)CCl)c2C)cc1	40*	0	16	1
COc1ccc(CCNc2ncnc3c2nc(Nc2ccc(N4CCOCC4)cc2)n3C(C)C)cc1	79*	0	7	4
COC(=O)c1ccc(N2CCCCC2)c2c1C(=O)c1ccccc1C2=O	3	0	55*	4
COc1cccc(/C=N/NC(=O)c2ccncc2)c1O	6	-1	61*	1
